# Results as given in PubChem BioAssay AID602143 (Vanderbilt Specialized Chemistry Center, 2011).
# A number with no mark means an inactive call. Activity calls are given as the source filed them. No stated cut-off is given here; in the data, active means remaining activity below about 50%; inactive means the rest.
# Target: Phospholipase D2 (Homo sapiens) (UniProt O14939)
# Assay: cellular phospholipase D2 activity inhibition – cell-based, HEK293, single concentration (AID 602143);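 further: tested at 200 nM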
# Conditions: HEK293 cellular PLD2 activity, percent of control; stronger effect = lower value
# Sequence of Phospholipase D2 (Homo sapiens) (O14939 whole entry, looked up): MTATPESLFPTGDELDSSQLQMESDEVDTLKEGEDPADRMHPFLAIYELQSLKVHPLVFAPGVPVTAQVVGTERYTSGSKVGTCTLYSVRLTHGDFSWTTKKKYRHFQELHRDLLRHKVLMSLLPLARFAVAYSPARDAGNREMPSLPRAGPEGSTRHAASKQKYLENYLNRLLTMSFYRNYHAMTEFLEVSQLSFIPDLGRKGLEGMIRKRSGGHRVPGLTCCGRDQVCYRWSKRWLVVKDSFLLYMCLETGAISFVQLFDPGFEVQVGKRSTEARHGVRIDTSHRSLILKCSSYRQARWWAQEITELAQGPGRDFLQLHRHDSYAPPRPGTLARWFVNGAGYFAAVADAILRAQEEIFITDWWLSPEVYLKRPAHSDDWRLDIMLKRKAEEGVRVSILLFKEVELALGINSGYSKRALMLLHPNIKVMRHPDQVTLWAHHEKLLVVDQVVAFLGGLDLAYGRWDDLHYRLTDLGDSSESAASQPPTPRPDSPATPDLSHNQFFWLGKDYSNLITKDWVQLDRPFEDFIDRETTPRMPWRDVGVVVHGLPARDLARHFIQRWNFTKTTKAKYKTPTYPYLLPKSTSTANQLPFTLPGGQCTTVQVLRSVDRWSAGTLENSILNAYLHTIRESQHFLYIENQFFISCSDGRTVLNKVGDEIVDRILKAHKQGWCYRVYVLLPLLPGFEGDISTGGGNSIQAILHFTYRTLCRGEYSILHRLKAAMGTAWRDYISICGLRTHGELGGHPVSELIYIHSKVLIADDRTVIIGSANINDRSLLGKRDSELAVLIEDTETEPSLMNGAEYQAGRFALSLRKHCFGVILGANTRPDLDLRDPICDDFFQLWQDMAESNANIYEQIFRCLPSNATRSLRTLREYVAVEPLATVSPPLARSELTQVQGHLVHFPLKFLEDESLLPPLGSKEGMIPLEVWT
# Sequence of Phospholipase D2 (Homo sapiens) (O14939 whole entry, looked up): as above
row,Compound,remaining activity
1,O=C(C1C[C@@H]1c1ccccc1)N1CCC2(CC1)C(=O)NCN2c1ccccc1 (some centres not stated),84%
2,O=C(NCCN1CCN(c2ccccn2)CC1)c1ccc(Cl)cc1,106%
3,Cc1ccc(C(=O)NCCN2CCC(n3c(=O)[nH]c4cc(Br)ccc43)CC2)cc1,21.8% (active)
4,O=C(NCCN1CCC(c2nc3ccccc3[nH]2)CC1)C1CC1c1ccccc1 (configuration not stated),95.6%
5,O=C(NCCN1CCC(n2c(=O)[nH]c3cc(Cl)ccc32)CC1)c1ccc2ccccc2c1,63.9%
6,C[C@@H](CN1CCC(n2c(=O)[nH]c3ccccc32)CC1)NC(=O)CSc1ccccc1,86.7%
7,C[C@@H](CN1CCC(n2nnc3cc(C(F)(F)F)ccc32)CC1)NC(=O)c1ccc2ccccc2c1,107%
8,Cn1c(=O)n(C2CCN(CCNC(=O)c3ccc(F)cc3)CC2)c2ccccc21,69.8%
9,C[C@@H](CN1CCC(n2c(=O)[nH]c3ccccc32)CC1)NC(=O)CCc1ccc(F)cc1,48.9% (active)
10,O=C(c1ccc2ccccc2c1)N1CCC(n2c(=O)[nH]c3cc(Cl)ccc32)CC1,77.7%
11,C[C@@H](CN1CCC(n2c(=O)[nH]c3ccccc32)CC1)NC(=O)c1ccc2ncccc2c1,82.2%
12,O=c1[nH]c2ccccc2n1C1CCN(CCNS(=O)(=O)c2ccccc2Br)CC1,75.8%
13,COc1cccc(C(=O)NCCN2CCC(n3c(=O)[nH]c4ccccc43)CC2)n1,72.5%
14,O=C(NCCN1CCC2(CC1)CCN(c1ccccc1)C2=O)c1ccc2ccccc2c1,55%
15,O=C(NCCN1CCN(c2ccncc2)CC1)c1cc2ccccc2s1,90.5%
16,Cc1cccc(NC(=O)NCCN2CCC(n3c(=O)[nH]c4ccccc43)CC2)c1,111%
17,C[C@@H](CN1CCC(n2c(=O)[nH]c3ccccc32)CC1)NC(=O)c1ccc(Cl)c(Cl)c1,76.3%
18,O=C(NCCN1CCC(n2c(=O)[nH]c3ccccc32)CC1)N1c2ccccc2C=Cc2ccccc21,66.5%
19,C[C@@H](CN1CCC2(CC1)CCN(C)C2=O)NC(=O)c1cnc2ccccc2c1,113%
20,Cn1c(C2CCN(CCN)CC2)nc2ccccc21 (tested in a mixture with another compound),117%
21,CCCCS(=O)(=O)NCCN1CCC(n2c(=O)[nH]c3ccccc32)CC1,78.3%
22,O=c1[nH]c2ccccc2n1C1CCN(CCNS(=O)(=O)c2ccc(F)cc2)CC1,75.9%
23,O=C(NCCN1CCC(C(=O)NCc2ccc(Cl)cc2)CC1)c1ccc2ccccc2c1,106%
24,O=c1[nH]c2ccccc2n1C1CCN(CCNS(=O)(=O)c2ccccc2C(F)(F)F)CC1,98%
25,COc1cccc(N2CCN(CCNC(=O)c3ccc4ccccc4c3)CC2)c1,77.4%
26,O=C(NCCN1CCC2(CCc3ccccc32)CC1)c1cnc2ccccc2c1,100%
27,C[C@@H](CN1CCC2(CC1)CN(S(C)(=O)=O)c1ccccc12)NC(=O)[C@H]1C[C@@H]1c1ccccc1,109%
